Bioassay records deposited in PubChem by National Center for Advancing Translational Sciences (NCATS).
Most compounds without a hit are left out; they make up all but 12% or so of the library.
G9a inh – qHTS Assay for Inhibitors of Histone Lysine Methyltransferase G9a | Histone-lysine N-methyltransferase EHMT2 (Homo sapiens), Q96KQ7 | G9a H3K9 monomethylation, AlphaScreen, 2 h | Potency, µM (series often up to 102 µM), without a hit: at the highest dose activity, negative = inhibition, actives largely listed as inhibitors | 8.8% of 350,000 active | AID 504332, 2011; further: on the % scale 0 is the no-effect control and ±100 the full control effect; nearly all actives have a fitted effect of over 75% in size
Target sequence (Q96KQ7 913-1193 limits assumed): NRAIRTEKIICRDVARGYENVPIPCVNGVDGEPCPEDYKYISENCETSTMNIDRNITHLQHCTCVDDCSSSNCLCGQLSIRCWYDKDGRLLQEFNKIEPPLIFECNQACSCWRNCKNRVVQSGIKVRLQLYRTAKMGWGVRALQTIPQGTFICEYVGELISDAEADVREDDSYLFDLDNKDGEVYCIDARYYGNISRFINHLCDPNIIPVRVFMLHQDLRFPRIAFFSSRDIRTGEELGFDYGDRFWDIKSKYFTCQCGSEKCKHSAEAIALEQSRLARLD
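AlphaScreen detection with an anti-monomethyl H3K9 antibody quantified product after a 2 h room-temperature reaction containing 500 nM biotinylated H3K9 peptide, 20 µM SAM and 20 nM enzyme, which had been preincubated 15 min with compound.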
JMJD2A Tudor inh – qHTS Assay for Inhibitors of JMJD2A-Tudor Domain | AlphaScreen JMJD2A-Tudor / H3K4me3 peptide binding | Potency, µM (titrated, usually from 114 µM), for the others: at the highest dose activity change, negative = inhibition, actives largely listed as inhibitors | 4.4% of 390,000 active | AID 504339, 2011; further: on the % scale 0 is the no-effect control and ±100 the full control effect; nearly all actives have a fitted effect of over 50% in size
Sfp PPTase inh – qHTS Assay for Inhibitors of Bacillus subtilis Sfp phosphopantetheinyl transferase (PPTase) | 4'-phosphopantetheinyl transferase ffp (Bacillus subtilis), Q9F4F7 | Biochemical Sfp PPTase activity, qHTS | Potency, µM, inactives show largest response in the series, negative = inhibition, hits mostly inhibitors | 3.5% of 310,000 active;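 further: the enzyme is Sfp with the accession as filed and its product quenches rhodamine fluorescence; 0% = enzyme reaction without inhibitor and -100% = no enzyme wells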
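After 15 min at room temperature with compound, 15 nM Sfp received 5 uM rhodamine-CoA plus 12.5 uM BHQ-2-ybbR (50 mM Hepes pH 7.6, 10 mM MgCl2). Rate came from the fluorescence difference over 30 min, ex 525/em 598 nm.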
HP1b binding inh – HTS for Inhibitors of HP1-beta Chromodomain Interactions with Methylated Histone Tails | AID 540317, 2011 | AlphaScreen HP1-beta / biotin-H3K9me3 peptide binding | Chromobox protein homolog 1 (Homo sapiens), P83916 | 0.56% of 390,000 active | Potency, µM (highest dose often 114 µM), for inactives: at the top dose activity change, negative = inhibition, hits mostly inhibitors; further: nearly all actives have a fitted effect of over 70% in size
Target sequence (P83916 whole entry, looked up): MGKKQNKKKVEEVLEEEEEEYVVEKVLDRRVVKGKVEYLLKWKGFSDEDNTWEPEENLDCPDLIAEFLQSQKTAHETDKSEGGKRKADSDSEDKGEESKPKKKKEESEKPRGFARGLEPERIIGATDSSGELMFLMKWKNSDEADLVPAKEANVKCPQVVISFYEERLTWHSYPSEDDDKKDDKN
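AlphaScreen: HP1-beta (50 nM) preformed 30 min with biotin-H3(1-18)K9me3 peptide (50 nM) in PBS pH 7.4, 0.01% Tween-20. Compound added for 30 min at RT, then streptavidin donor/nickel chelate acceptor beads (10 ug/mL) for 30 min.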
BAZ2B inh – qHTS Assay for Inhibitors of BAZ2B. Potency, µM (top dose mostly 114 µM), inactives show at the highest dose activity change, negative = inhibition, most hits filed as inhibitors. Bromodomain adjacent to zinc finger domain protein 2B (Homo sapiens), Q9UIF8. 4.4% of 360,000 active. AlphaScreen BAZ2B-H3K14Ac peptide displacement; further: on the % scale 0 is the no-effect control and ±100 the full control effect; nearly all actives have a fitted effect of over 60% in size
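AlphaScreen luminescence quantifies BAZ2B engagement of H3K14Ac peptide; the protein and biotinylated peptide are both at 50 nM final, buffer PBS pH 7.4 with 0.01% Tween-20, all steps at room temperature.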
The depositor's hits bear a star; ? = inconclusive; · = no result shown; [ ] = another dose, or the depositor's remark. The call rests on the fitted dose curve; in most records, active means well fitted curve in the direction sought with a large enough effect; inconclusive means small, poorly fitted or top-dose-only effect, or another doubt; inactive means no such curve, though single readings can be large; an effect the other way counts as inactive or inconclusive. Potency means the concentration at half of the fitted maximal effect.

SMILES	G9a inh	JMJD2A Tudor inh	Sfp PPTase inh	HP1b binding inh	BAZ2B inh
Cc1cc2c(s1)c1cnn(Cc3c(F)ccc(Cl)c3F)c(=O)c1n2C	·	-30%	·	·	·
CCn1ccnc1CNCc1cn(-c2cc(C)ccc2C)nc1-c1ccccc1	-10%	?	-14%	10%	40µM*
O=C(NC(=S)N1CCN(Cc2ccccc2)CC1)c1ccco1	50µM*	-23%	-7%	6%	-28%
COc1ccc(CN2CCN(Cc3ccco3)CC2)c(OC)c1	40µM*	3.2µM*	56µM*	?	40µM*
C(=N\Nc1nc2ccccc2[nH]1)/c1ccccn1	60%[59 µM]	?	23%	27%	25µM*
CC(C)(C)OC(=O)N1CCC(c2c(C(=O)NCC3CCN(C4CCCC4)C3)cnn2-c2ccc(F)cc2)CC1 (centres undefined)	9%[59 µM]	-26%	15%	23%	-10%
COc1cc(OC)c(OC)cc1/C=N/NC(=O)c1cc(-c2cccn2C)n[nH]1	-43%[59 µM]	15%	?	28%	-28%
Cc1sc2nc(CSCC(=O)Nc3c(F)cccc3F)[nH]c(=O)c2c1C	15%[2.33 µM]	-12%	·	38%	9%
Cc1c(NS(=O)(=O)c2ccc(N(C)C3CCCCC3)c([N+](=O)[O-])c2)c(=O)n(-c2ccccc2)n1C	-10%[59 µM]	?	-6%	-6%	?
Cc1ccc(C(NC(=O)N2CCOCC2)C(Cl)Cl)cc1F (centres undefined)	45µM*	-6%	16%	2%	-2%
CCc1ccc(NC2=NCC(c3ccccc3)S2)cc1 (centres undefined)	6%	22%	-18%	114%	-5%
COc1ccc(NC(=S)NC(=O)c2cccnc2)cc1	14%	-23%	-2%	11%	3%
COc1cc(/C=C2/C(=N)N3C(c4ccccc4)=CSC3=NC2=O)ccc1OCC(=O)O	·	?	8%	-31%	50µM*
CCNC(=S)N/N=C1\C(=O)c2cccc3cccc1c23	3%[59 µM]	-17%	6%	-2%	-10%
COc1ccc(-c2cc(C(=O)N/N=C/c3ccc4c(c3)OCO4)c3ccccc3n2)c(OC)c1	12%[2.33 µM]	-14%	9%	18%	-3%
CC1CCCN(C(=O)C2CCN(S(=O)(=O)c3cccs3)CC2)C1 (centres undefined)	-33%	-11%	·	25%	6%
Cc1ccc(C2NC(=O)NC3=C2CCc2ccccc23)cc1 (centres undefined)	10µM*	-16%	?	23%	-16%
CCOC(=O)c1ccc(N2C(=O)c3n[nH]c(-c4ccco4)c3C2c2ccc(F)cc2)cc1 (centres undefined)	11µM*	?	·	-14%	·
Cc1cc(C)n(Cc2ccc(C(=O)Nc3cccc(Br)c3)o2)n1	79µM*	-9%	6%	9%	-4%
Cc1cccc(N2CCN(C(=O)CCC(=O)N3CC(C)Oc4ccc(C)cc43)CC2C)c1 (centres undefined)	45µM*	?	-5%	-10%	?
CCC(=C(c1ccc(OC)cc1)c1ccc(OC)cc1)c1cn(CC(O)CN2CCN(C)CC2)c2ccccc12 (centres undefined)	40µM*	28µM*	50µM*	50µM*	45µM*
COc1ccc(OC)c(-c2c3c([nH]c(=S)c2C#N)CCCC3)c1	?	-32%	22µM*	9%	?
N#CCCCS(=O)(=O)c1nnnn1C1CCCCC1	·	·	6%	·	·
COc1cc(/C=N/NC(=O)Nc2ccccc2)ccc1OC(C)=O	7%[59 µM]	11%	22%	21%	9%
O=C1NCCCC1C(=O)N/N=C/c1cc([N+](=O)[O-])ccc1O (centres undefined)	47%[12.7 µM]	40µM*	16%	16%[57 µM]	50µM*
SMILES	G9a inh	JMJD2A Tudor inh	Sfp PPTase inh	HP1b binding inh	BAZ2B inh
O=C(c1ccccc1)N1CCCC(C(=O)N2CCCCC2)C1 (centres undefined)	18%	-7%	12%	45%	-3%
COc1cc(CNC2CCCC2)cc(OC)c1OC	-1%[12.7 µM]	-14%	8%	15%	3%
Cc1ccc(-n2nc3c(=O)n(CC(=O)NCCc4ccc(Cl)cc4)nc(C)c3c2C)cc1	?	-34%	-30%	12%[57 µM]	79µM*
Fc1ccc(F)c(C2=NNC(=NCC3CCCO3)SC2)c1 (centres undefined)	?	-22%	45µM*	23%	?
CCC(=O)N1CCc2cc(CNC(=O)Nc3ccc(OC)cc3OC)ccc21	-3%[59 µM]	-18%	·	1%[57 µM]	-8%
COc1ccc(N2C(=O)CC(Sc3nc(C)cc(C)n3)C2=O)cc1OC (centres undefined)	?	1%	14%	62%	-4%
CCCCN(CCCNC(=O)c1c(C)cc(=O)oc1C)c1ccccc1	50µM*	50µM*	12%	?	45µM*
O=C(O)c1ccccc1NCc1ccsc1	-26%	-4%	11%	42%	-18%
CC(C)c1ccc(C2C3=C(CC(c4ccco4)CC3=O)Nc3nc(C(F)(F)F)nn32)cc1 (centres undefined)	·	-15%	·	19%	·
CCc1cccc(CC)c1NC(=O)CSc1nc2ccc(N3C(=O)C4C(C3=O)[C@H]3C=C[C@@H]4C3)cc2s1 (some centres undefined)	1.4µM*	-19%	-5%	-15%	-35%
O=C(CN1C(=O)/C(=C/c2ccccc2F)SC1=S)NC1C=CS(=O)(=O)C1 (centres undefined)	·	-11%	22µM*	50%	-32%
CCN(CCC(=O)Nc1cc(OC)cc(OC)c1)Cc1ccccc1	45µM*	-11%[57.1 µM]	45µM*	30%	10%
O=C(CNC(=O)C12CC3CC(CC(C3)C1)C2)NCc1ccccc1	-4%	-10%	·	10%	-2%
COc1cccc(CN2CC34CCC(CC3S2(=O)=O)O4)c1 (centres undefined)	·	-13%	1%	10%	·
Cc1noc(C)c1C(=O)Nc1ccc(S(=O)(=O)N2CCCCC2)cc1	-8%	0%	19%	12%	-4%
N#CCSc1nnc(-c2ccc(S(=O)(=O)N3CCOCC3)cc2)n1CC1CCCO1 (centres undefined)	-31%	89µM*	15%	18%	4%
CC(C)c1ccc(C2NC(=O)NC3=C2CCc2ccccc23)cc1 (centres undefined)	32µM*	-16%	-18%	21%	-7%
O=C(COc1cccc2cccnc12)N/N=C/c1cccn1-c1ccc(F)cc1	35µM*	20µM*	-24%	?	28µM*
CNC(=O)COc1coc(CN2CCN(Cc3ccccc3)CC2)cc1=O	3%	-20%	-1%	37%	1%
O=C1C=CC(=O)N1c1ccc(O)cc1	1µM*	40µM*	13µM*	?	-5%
CCOC(=O)C(CCc1ccccc1)NC1CCc2ccccc2N(CC(=O)O)C1=O (centres undefined)	-3%[2.33 µM]	·	0%	·	·
CCN(C(=O)C1CCN(S(=O)(=O)c2ccc3c(c2)CCCN3C(C)=O)CC1)c1cccc(C)c1	6%[59 µM]	-4%	·	30%[57 µM]	0%
C=CCNc1nnc(-c2cccc3ccccc23)o1	·	11µM*	·	·	·
